Among all 370,000 compounds or so, about 6,800 (1.8%) were called active. The entries come from a sample that favours actives as a whole. Unmarked numbers belong to inactive results.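 Rule for the calls: active = activation above a cutoff set at the mean of all screened compounds plus 3 SD (cut at about 10% in these data); inactive = the rest.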
What follows are compounds tested on Nuclear hormone receptor DAF-12 (Heterodera glycines), GAL4 fusion (assay: H. glycines DAF-12 receptor agonists, primary screen, cell-based, luminescence, HEK293, GAL4 fusion, UAS-luciferase (AID 687014;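 note: 0% = DMSO wells and 100% = sodium butyrate wells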)). Settings: HEK293 GAL4-hgDAF12 UAS-luciferase reporter, agonist luminescence; at 6.8 µM; hits give high values; normalized to butyrate control.

Q: Which activation does the source give for `CCOC(=O)c1cc(-c2ccc(Cl)s2)nc2c1c(C)nn2C` here?
A: The activation was -0.72%.

Q: With `COc1ccc(C(=O)O/N=C(\N)c2ccccn2)cc1[N+](=O)[O-]` as the compound, how does the activation read?
A: Its activation is 17.4% (active).

Q: With `Cc1ccnc(Nc2nc3ccccc3s2)n1` as the compound, how does the activation read?
A: Its activation is 21.9% (active).

Q: Which activation does the source give for `COC(=O)c1ccc(/C=C/c2c(-c3ccc(OC)cc3)sc3ccccc23)cc1` here?
A: The activation was 0.64%.

Q: `CCC(=O)OCCCN1C(=O)CCC12CCC(c1ccccc1)CC2` (centres undefined) was tested. Which activation did it give?
A: Its activation is -0.73%.

Q: How did the activation turn out when `CC(C)(C)C(=O)Nc1ccc(-c2cn3cccnc3n2)cc1` was run?
A: The activation was 8.9%.

Q: With `Cc1ccc(NC(=O)Cc2cccc(F)c2)c(S(=O)(=O)N2CCOCC2)c1` as the compound, how does the activation read?
A: Its activation is 1.41%.

Q: `COc1ccc(C2CC(c3ccccc3)=NN2C(=O)CSc2nccc(=O)[nH]2)cc1` (centres undefined) was tested. Which activation did it give?
A: Its activation is 1%.

Q: With `CSc1ccc(C=Nn2c(-c3ccc(F)cc3)n[nH]c2=S)cc1` as the compound, how does the activation read?
A: The activation was -2.14%.

Q: How did the activation turn out when `CC1CCCC(C)N1C(=O)CSc1nnnn1C1CCCC1` (centres undefined) was run?
A: The activation was 3.93%.

Q: `O=C(Nc1ccccc1Cl)/C(Cl)=C(\Cl)S(=O)c1ccccc1` (centres undefined) was tested. Which activation did it give?
A: The activation was -20.1%.

Q: Which activation does the source give for `Cc1ccc(SCCC(=O)NC(C(C)C)C(C)C)cc1` here?
A: Its activation is -2.93%.

Q: `COC(=O)C1=C(C)N(Cc2ccc(C(F)(F)F)cc2)C(=NCc2ccccc2)NC1c1ccccc1C(F)(F)F` (centres undefined) was tested. Which activation did it give?
A: Its activation is 1.9%.

Q: `O=C1CC[C@@H]2CC3(C[C@@H]4CCN1[C@H]24)Nc1cc([N+](=O)[O-])ccc1NC3=NC1CCCCC1` (some centres undefined) was tested. Which activation did it give?
A: Its activation is 0.54%.

Q: For `O=C1CCC2(CCC(c3ccc(Cl)cc3)CC2)N1CCO` (centres undefined), which activation is on record?
A: Its activation is -4.23%.

Q: `CCOc1ccccc1C(=O)N1CCC[C@@H]1C(=O)N1CCC[C@H]1C(=O)NCc1ccccc1` was tested. Which activation did it give?
A: The activation was -0.69%.

Q: `COCC1CCCN(Cc2nc(-c3ccc4c(c3)OCO4)no2)C1` (centres undefined) was tested. Which activation did it give?
A: The activation was 6.75%.

Q: How did the activation turn out when `Cc1ccc2nc(/C(C#N)=C\c3ccc(OC(=O)c4cccs4)cc3)[nH]c2c1` was run?
A: Its activation is 10.6% (active).

Q: With `Cc1ccccc1N1CC(c2nc3ccccc3[nH]2)CC1=O` (centres undefined) as the compound, how does the activation read?
A: The activation was 0.19%.

Q: How did the activation turn out when `Cc1cccc(NC(=O)N(Cc2cc3cc(C)cc(C)c3[nH]c2=O)CC2COCCO2)c1` (centres undefined) was run?
A: Its activation is 11.3% (active).

Q: With `Oc1ccc(-c2cccc(-c3ccc(O)cc3)c2)cc1` as the compound, how does the activation read?
A: The activation was 7.62%.

Q: `Cc1nccn1CCC1CCCCN1C(=O)CCc1nnc(-c2ccsc2)o1` (centres undefined) was tested. Which activation did it give?
A: Its activation is -0.93%.

Q: With `CC(C)(C)c1csc(NC2=NS(=O)(=O)c3ccccc32)n1` as the compound, how does the activation read?
A: Its activation is 19.4% (active).

Q: `O=C(CSc1nnnn1C1CCCC1)N1CCCCC1` was tested. Which activation did it give?
A: The activation was 11.8% (active).

Q: How did the activation turn out when `Cn1c(NCc2cccnc2)nc2cc(-c3ccc(F)cc3)sc2c1=O` was run?
A: The activation was 8.39%.

Q: Which activation does the source give for `C/C(=N\NC(=O)OC(C)(C)C)c1ccc[nH]1` here?
A: Its activation is 13.9% (active).

Q: `CCSc1nnc(NC(=O)c2ccc(C)cc2)s1` was tested. Which activation did it give?
A: Its activation is 14.4% (active).

Q: With `CC(C)(C)c1cnnn1-c1ccc([N+](=O)[O-])cc1` as the compound, how does the activation read?
A: The activation was -1.27%.

Q: Which activation does the source give for `NS(=O)(=O)c1ccc2nc(NC(=O)CS(=O)(=O)c3ccc(F)cc3)sc2c1` here?
A: The activation was 2.11%.

Q: With `Cc1ccc(C)c(-n2nnnc2SCC(=O)c2c(N)n(C)c(=O)n(C)c2=O)c1` as the compound, how does the activation read?
A: The activation was -2.28%.

Q: With `O=C(CCc1c[nH]c2ccccc12)NCCOc1ccccc1` as the compound, how does the activation read?
A: Its activation is 3.15%.

Q: How did the activation turn out when `CC(NCc1ccco1)C(=O)N1CCCCC1` (centres undefined) was run?
A: Its activation is 1.35%.

Q: With `C=CCN=C1NC(c2ccccc2)C(C(=O)OC)=C(C)N1Cc1ccc(C(F)(F)F)cc1` (centres undefined) as the compound, how does the activation read?
A: The activation was 0.51%.

Q: `C[C@@H](NC(=O)c1ccccc1OCC(=O)Nc1ccc(I)cc1)C(=O)N(C)Cc1ccccc1` was tested. Which activation did it give?
A: The activation was -2.59%.

Q: With `O=C(NNC(=O)c1ccc(Cl)cc1Cl)c1cccs1` as the compound, how does the activation read?
A: The activation was 18.7% (active).

Q: How did the activation turn out when `CCc1ccc2oc(-c3ccc(N)cc3)nc2c1` was run?
A: The activation was 15.5% (active).

Q: For `Cc1ccc(NC(=O)C(=O)NCc2ccco2)c(C)c1`, which activation is on record?
A: Its activation is 6.27%.

Q: How did the activation turn out when `COc1cccc2cc(/C(C)=N/NC(=O)c3ccco3)oc12` was run?
A: The activation was 4.73%.

Q: For `C/C(=N\NC(=S)Nc1ccc(C)cc1)c1cc2ccccc2o1`, which activation is on record?
A: The activation was 0.54%.

Q: For `Cc1ccc(-c2nnc(SC(C)C#N)n2N)cc1` (centres undefined), which activation is on record?
A: The activation was -2.55%.

Q: With `COc1cc(/C=N/Nc2nc3ccccc3s2)ccc1O` as the compound, how does the activation read?
A: The activation was 15% (active).

Q: Which activation does the source give for `CC1CC(C)CN(CCC(=O)Nc2ccc3c(c2)CCC3)C1` (centres undefined) here?
A: The activation was -2.86%.

Q: `O=C(NCc1ccccc1)[C@@H]1CCCN1C(=O)[C@@H](NS(=O)(=O)c1ccc(F)cc1F)C1CCCCC1` was tested. Which activation did it give?
A: The activation was -0.9%.

Q: How did the activation turn out when `N/C(=N\OC(=O)Cc1ccc([N+](=O)[O-])cc1)c1ccccn1` was run?
A: The activation was 5.64%.

Q: Which activation does the source give for `Cc1ccc(S(=O)(=O)NCCC(=O)NCc2ccc(Cl)cc2)cc1C` here?
A: The activation was 1.13%.

Q: Which activation does the source give for `C/C(=N\Nc1ccc(Cl)nn1)c1ccccc1O` here?
A: Its activation is 1.05%.

Q: How did the activation turn out when `CCOC(=O)c1sc(/N=C/Nc2nc(C)c(C(=O)OCC)s2)nc1C` was run?
A: Its activation is 0.82%.

Q: For `CCCc1cc(=O)[nH]c2nnc(SCC(=O)Nc3nnc(SCC)s3)n12`, which activation is on record?
A: Its activation is 1.68%.

Q: For `Cc1cccc(NC(=S)NC(=O)c2ccc(Br)o2)c1`, which activation is on record?
A: The activation was 15.4% (active).

Q: How did the activation turn out when `C[C@H](O)[C@@H]1C(=O)N2CCc3c([nH]c4c(-c5ccc6c(c5)OCO6)cccc34)[C@@H]2C[C@@H]1N(C)C(=O)c1ccco1` was run?
A: Its activation is 2.82%.

Q: How did the activation turn out when `COc1ccc(C2CC(c3ccccc3)=NN2C(=O)c2ccc(Cl)c([N+](=O)[O-])c2)cc1` (centres undefined) was run?
A: The activation was -2.91%.

Q: With `CCN(c1cccc(C)c1)S(=O)(=O)c1ccc(-c2coc(C)n2)cc1` as the compound, how does the activation read?
A: Its activation is -2.39%.

Q: How did the activation turn out when `N/C(=N\OC(=O)CC1CCCCC1)c1ccccc1` was run?
A: The activation was 0.73%.

Q: `CS(=O)(=O)N1CCN(c2cccc(Cl)n2)CC1` was tested. Which activation did it give?
A: Its activation is -0.95%.

Q: With `O=C(CSc1nc2c(c(=O)[nH]1)CCCC2)N1CCCCC1` as the compound, how does the activation read?
A: Its activation is -4.02%.

Q: With `Cc1ccnc(N2C(=O)c3ccc([N+](=O)[O-])cc3C2=O)c1` as the compound, how does the activation read?
A: Its activation is 0.65%.

Q: `CS(=O)(=O)N(CC(=O)N/N=C/c1ccccn1)c1ccc(Oc2ccccc2)cc1` was tested. Which activation did it give?
A: Its activation is 2.64%.

Q: For `Brc1ccc(/C=N/N2CCN(C3c4ccccc4-c4ccccc43)CC2)s1`, which activation is on record?
A: The activation was 0.61%.

Q: `CC(=O)OC[C@@H]1CN(Cc2ccccc2)C[C@H](n2cnc3c(NCc4ccco4)ncnc32)O1` was tested. Which activation did it give?
A: Its activation is 1.43%.
